We go through 39 compounds from PubChem BioAssay (NCATS).

SMILES strings stand for the structures. Several values for one entry are separate records, joined by “and”; a condition that tells them apart may be missing. Equal entries are not always repeated. Records with an inconclusive call do not appear. Values without a mark were called inactive. Activity calls are given as the source filed them. Calls follow the shape of the dose curve; as a rule, active = well fitted inhibition curve with a large enough effect; inconclusive = small, poorly fitted or top-dose-only effect; inactive = flat fitted curve, though single readings scatter. Starred links: 1 amine or outer side, 2 acyl side, 3 side chain; linkers in the order of their positions; H or OH if unused. Positions of bridges follow the written chain, without caps; N, C: chain ends. Non-standard residues stand in square brackets, D forms with d. Residues, ends and D or L forms follow the SMILES beside them. Chains are numbered I, II in the order given. ξ: configuration not given here. *: point of attachment. Actinocin(9to1) = Cc1c2oc3c(C)ccc(C(=O)[*:1])c3nc-2c(C(=O)[*:2])c(N)c1=O; Octanoyl(6-Me) = CCC(C)CCCCC(=O)*; ξThr(3R) = C[C@@H](O)C(N)C(=O)O; NMeV = CN[CH](C(=O)O)C(C)C; dDab = NCC[C@@H](N)C(=O)O; Dab = NCC[C@H](N)C(=O)O; Sar = CNCC(=O)O
% is scaled to controls: 0 for no effect and ±100 for the full control effect; potency is read from the fitted curve at half-maximal effect.

In the experiment the test system is CRL-7250. In words: Cytotoxic Profiling of Annotated Libraries Using Quantitative High-Throughput Screening (AID 1296008). Also: nearly all actives have a fitted effect of over 60% in size. To be noted: Five cell lines viability, CellTiter-Glo ATP luminescence, 48-72 h; max response: stronger effect = lower value. Put shortly:
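Compounds were pin-transferred onto cells and incubated 48 or 72 hr at 37 degree Celsius, 95% humidity. CellTiter-Glo was added, plates sat 10 min at room temperature, then ATP-coupled luminescence was imaged as the viability read-out.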
(ATP-based viability assays read luminescence as a measure of living cells.)
In the case of `COc1ccc(C[C@@H](C)[C@@H](C)Cc2ccc(OC)c(OC)c2)cc1OC`, the Potency was 3.32 µM (active). Consider `CC(=O)[C@]1(O)Cc2c(O)c3c(c(O)c2[C@@H](O[C@H]2C[C@H](N)[C@@H](O)[C@H](C)O2)C1)C(=O)c1ccccc1C3=O`, for which the Potency was 1.48 µM (active). For `CC(C)(O)[C@H]1CC[C@@](C)([C@H]2[C@@H](O)C[C@@]3(C)[C@@H]4C[C@H](O[C@@H]5O[C@H](CO)[C@@H](O)[C@H](O)[C@@H]5O)[C@H]5C(C)(C)[C@@H](O[C@@H]6OC[C@@H](O)[C@H](O)[C@@H]6O)CC[C@@]56C[C@@]46CC[C@]23C)O1`, the compound was called inactive. In the case of `COC1=C(OC)C(=O)C(CC=C(C)CCC=C(C)CCC=C(C)CCC=C(C)CCC=C(C)CCC=C(C)CCC=C(C)CCC=C(C)CCC=C(C)CCC=C(C)C)=C(C)C1=O`, the compound was called inactive. For the compound `C[C@H](CCC(=O)O)[C@H]1CCC2C3C[C@H](O)[C@@H]4C[C@H](O)CC[C@]4(C)C3CC[C@@]21C` (some centres undefined), the max response was 3.11%. Same read-out and setting: the result for `CCOC(=O)C=C[C@H](C[C@@H]1CCNC1=O)NC(=O)[C@@H](CC(=O)[C@@H](NC(=O)c1cc(C)on1)C(C)C)Cc1ccc(F)cc1` reads -2.35%. Take `CNC(=O)c1ccc(Nc2cc(Nc3ccccc3S(=O)(=O)C(C)C)c3cc[nH]c3n2)nc1`: the Potency is 3.32 µM (active). Regarding `Cc1cnc(NC(=O)Nc2cc(Br)c(C)cc2OC[C@@H]2CNCCO2)cn1`, the max response is -18.7%. Regarding `C=C1CCC2[C@](C)(CO)C(O)CC[C@]2(C)C1CC=C1C(=O)OCC1O` (some centres undefined), the max response is -1.23%.

For `CC(C)N(CC[C@H](c1ccccc1)c1cc(CO)ccc1O)C(C)C`, the result was inactive. For the compound `FC(F)c1nc2ccccc2n1-c1nc(N2CCOCC2)nc(N2CCOCC2)n1`, the Potency is 590 nM (active) and 1.16 µM (active). With `CON=C(C(=O)N[C@@H]1C(=O)N2C(C(=O)O)=C(CSC(=O)c3ccco3)CS[C@H]12)c1csc(N)n1`, the max response was 4.77%.

Turning to `C[C@@H]1[C@H](C)CC[C@]2(C(=O)O)CC[C@]3(C)C(=CC[C@@H]4[C@@]5(C)C[C@@H](O)[C@H](O)[C@@](C)(CO)[C@H]5CC[C@]43C)[C@@H]12`, the max response is -10.9%. Same read-out and setting: the result for `Nc1ccn(C2CO[C@H](CO)O2)c(=O)n1` (some centres undefined) reads -10.6%.

With `O=C(CN1C(=O)C2(CCCC2)NC[C@H]1c1cc(F)cc(F)c1)Nc1ccc2c(c1)C[C@@]1(C2)C(=O)Nc2ncccc21`, the compound was called inactive. As for `Nc1nc(=O)n([C@H]2C[C@H](O)[C@@H](CO)O2)cc1F`, the result was inactive.

On to `CCC(C)CCCCC(=O)N[C@@H](CCN)C(=O)NC(C(=O)N[C@H](CCN)C(=O)N[C@@H]1CCNC(=O)C([C@@H](C)O)NC(=O)[C@@H](CCN)NC(=O)[C@@H](CCN)NC(=O)[C@@H](CC(C)C)NC(=O)[C@H](Cc2ccccc2)NC(=O)[C@H](CCN)NC1=O)[C@@H](C)O` (stereo partly drawn) ({Octanoyl(6-Me)}-[Dab][ξThr(3R)][dDab][dDab][Dab]F[dL][dDab][dDab][ξThr(3R)]; lactam 4-C), for which the result was inactive. Regarding `CN[C@H]1[C@@H](O)[C@@H]2O[C@@H]3O[C@H](C)CC(=O)[C@]3(O)O[C@@H]2[C@@H](NC)[C@H]1O`, the max response is 4.26%. Still for that read-out and setting: the result for `O=C1c2c(O)cccc2[C@@H]([C@@H]2O[C@H](CO)[C@@H](O)[C@H](O)[C@H]2O)c2cc(CO)cc(O)c21` reads -3.91%. `CC(=O)N[C@@H]1[C@H](O[C@@H]2c3ccc(c(Cl)c3)Oc3cc4cc(c3O[C@H]3O[C@H](CO)[C@@H](O)[C@H](O)[C@H]3NC(=O)CCCCCCCC(C)C)Oc3ccc(cc3Cl)C[C@H]3NC(=O)[C@H](N)c5ccc(O)c(c5)Oc5cc(O)cc(c5)[C@H](NC3=O)C(=O)N[C@H]4C(=O)N[C@H]3C(=O)N[C@@H]2C(=O)N[C@@H](C(=O)O)c2cc(O)cc(O[C@H]4O[C@H](CO)[C@@H](O)[C@H](O)[C@H]4O)c2-c2cc3ccc2O)O[C@H](CO)[C@@H](O)[C@@H]1O`: the call was inactive. Regarding `O=c1ccn([C@@H]2O[C@H](CO)[C@H](O)[C@@H]2F)c(=O)[nH]1`, the max response was -4.58%. The same measure, in the same setting: the result for `CON=C(C(=O)N[C@@H]1C(=O)N2C(C(=O)O)=C(Cn3ccc(=N)n3CCO)CS[C@H]12)c1csc(N)n1` reads -8.38%. On to `O=C(C=Cc1ccc(CN(CCO)CCc2c[nH]c3ccccc23)cc1)NO`, for which the Potency is 0.833 µM (active). For the compound `C[C@H](NC(=O)C(C#N)=Cc1cccc(Br)n1)c1ccccc1`, the Potency is 5.26 µM (active).

`COc1cc([C@@H]2c3cc4c(cc3[C@@H](O[C@@H]3O[C@@H]5CO[C@@H](c6cccs6)O[C@@H]5[C@H](O)[C@@H]3O)[C@H]3COC(=O)[C@H]23)OCO4)cc(OC)c1O`: the Potency was 16.6 µM (active). Regarding `C=CCNC1=C2C[C@@H](C)C[C@H](OC)[C@@H](O)[C@@H](C)C=C(C)[C@H](OC(N)=O)[C@@H](OC)C=CC=C(C)C(=O)NC(=CC1=O)C2=O`, the Potency was 0.296 µM (active).

Take `CCOC(=O)N1CCN([N+]([O-])=NOc2ccc([N+](=O)[O-])cc2[N+](=O)[O-])CC1`: the max response was -5.72%. On to `COc1cccc2c1C(=O)c1c(O)c3c(c(O)c1C2=O)C[C@@](O)(C(C)=O)C[C@H]3O[C@H]1C[C@H](N)[C@H](O)[C@H](C)O1`, for which the Potency is 0.132 µM (active). For the compound `C=CC1=C(C(=O)O)N2C(=O)[C@@H](NC(=O)C(=NO)c3csc(N)n3)[C@H]2SC1`, the compound was classed as inactive. As for `O=C(O)CCCCCC(=O)NN=C1CCCC1`, the max response is 1.92%. As for `Cc1ncc(-c2ccnc(Nc3ccc(S(C)(=O)=O)cc3)n2)n1C(C)C`, the Potency was 3.72 µM (active). For `CC[C@H]1OC(=O)[C@H](C)[C@@H](O[C@H]2C[C@@](C)(OC)[C@@H](O)[C@H](C)O2)[C@H](C)[C@@H](O[C@@H]2O[C@H](C)C[C@H](N(C)C)[C@@H]2O)[C@](C)(OC)C[C@@H](C)C(=O)[C@H](C)[C@@H](O)[C@]1(C)O`, the max response is 4.09%. With `C=C(C)[C@@H]1CC[C@]2(C(=O)O)CC[C@]3(C)[C@H](CC[C@@H]4[C@@]5(C)CC[C@H](O)C(C)(C)[C@@H]5CC[C@]43C)[C@@H]12`, the max response is -12.6%.

`O=C(C=CC#Cc1cccc(NS(=O)(=O)c2ccccc2)c1)NO`: the Potency is 13.2 µM (active).

Turning to `COC(=O)[C@H](CCCN=C(N)N)NS(=O)(=O)c1ccc(C)cc1`, the call was inactive. As to `Cc1c2oc3c(C)ccc(C(=O)NC4C(=O)NC(C(C)C)C(=O)N5CCCC5C(=O)N(C)CC(=O)N(C)C(C(C)C)C(=O)OC4C)c3nc-2c(C(=O)NC2C(=O)NC(C(C)C)C(=O)N3CCCC3C(=O)N(C)CC(=O)N(C)C(C(C)C)C(=O)OC2C)c(N)c1=O` (centres undefined) (I: TVP[Sar][NMeV] / II: TVP[Sar][NMeV]; ester I:1-I:C, II:1-II:C; linker I:N-II:N via Actinocin(9to1); configuration not given here), the max response was -99.9%. As to `CC(=O)OC[C@@H]1O[C@@H](n2ccc(=O)[nH]c2=O)[C@H](OC(C)=O)[C@H]1OC(C)=O`, the max response was -3.38%. `NC(=O)Nc1cc(-c2ccc(CN3CCOCC3)cc2)sc1C(N)=O`: the Potency is 13.2 µM (active). As for `CC(=O)OCC(=O)[C@@]12N=C(C)O[C@H]1C[C@H]1[C@@H]3CCC4=CC(=O)C=C[C@]4(C)[C@@H]3[C@@H](O)C[C@@]12C`, the max response is 0.387%.
